PubChem BioAssay AID1030 (National Center for Advancing Translational Sciences (NCATS), 2008)
Out of some 220,000 compounds screened, about 16,000 (7.3%) were called active. Another 25% or so got no clear call; they are omitted. The full list was thinned out, with actives kept by preference. A number with no mark means an inactive call. Calls follow the shape of the dose curve; as a rule, active = well fitted inhibition curve with a large enough effect (not every such curve was filed as active); inconclusive = small, poorly fitted or top-dose-only effect, or another doubt; inactive = no such curve, though single readings can be large or run the other way.

Biological target: Aldehyde dehydrogenase 1A1 (Homo sapiens) (UniProt P00352)
Sequence (P00352 whole entry, looked up): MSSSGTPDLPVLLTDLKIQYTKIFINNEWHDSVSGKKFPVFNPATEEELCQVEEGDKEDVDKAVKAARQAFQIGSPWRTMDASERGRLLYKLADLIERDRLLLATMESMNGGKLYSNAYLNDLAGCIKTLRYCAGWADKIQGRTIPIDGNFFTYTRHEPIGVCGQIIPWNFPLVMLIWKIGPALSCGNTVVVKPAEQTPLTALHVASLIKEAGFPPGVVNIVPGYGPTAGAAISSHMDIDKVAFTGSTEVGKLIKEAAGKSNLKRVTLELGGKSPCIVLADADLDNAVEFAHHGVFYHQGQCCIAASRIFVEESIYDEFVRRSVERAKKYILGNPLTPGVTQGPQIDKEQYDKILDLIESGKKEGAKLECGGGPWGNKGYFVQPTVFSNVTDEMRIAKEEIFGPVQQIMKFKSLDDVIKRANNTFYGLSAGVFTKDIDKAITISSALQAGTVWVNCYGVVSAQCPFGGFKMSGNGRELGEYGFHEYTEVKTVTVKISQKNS
Assay: qHTS Assay for Inhibitors of Aldehyde Dehydrogenase 1 (ALDH1A1);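 as to activity, negative = inhibition: plate controls were no enzyme wells and a reference inhibitor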
Conditions: Purified ALDH1A1, NADH fluorescence, propionaldehyde substrate; series mostly up to 75.3 µM; activity, negative = inhibition: at the top concentration
Potency is read from the fitted curve at half-maximal effect.

Row | Compound | activity, negative = inhibition | Potency
1 | Cc1noc(C)c1S(=O)(=O)N(C)Cc1ccccc1 | 0.615% | –
2 | Nc1ccccc1Sc1cc(Cl)nnc1Cl | – | 25.1 µM (active)
3 | CCCc1nc(NCc2ccc3c(c2)OCO3)c2nnn(Cc3ccccc3Cl)c2n1 | -3.33% | –
4 | CC(OC(=O)CCc1nc(=O)c2ccccc2n1C)C(=O)NCc1ccc2c(c1)OCO2 (stereo unspecified) | 6.11% | –
5 | O=C(/C=C/c1ccc(N2CCOCC2)cc1)c1ccccc1 | – | 31.6 µM (active)
6 | COc1ccc(C2OCC3(CO2)SC(=O)NC3=O)cc1OC (stereo unspecified) | 2.24% | –
7 | CCOc1ccc(C(=O)Nc2cccc(-c3ccc4nncn4n3)c2)cc1 | 6.9% | –
8 | Cc1nc2ccccc2c2oc(C(=O)NCC3CCCO3)cc12 (stereo unspecified) | – | 14.1 µM (active)
9 | Cc1cccc(N2C(=O)SC(SC(=Nc3ccccc3)Nc3ccccc3)C2=O)c1 (stereo unspecified) | – | 15.8 µM (active)
10 | Cc1cc(C(=O)OC(C)C(=O)Nc2cccc(S(=O)(=O)N3CCOCC3)c2)c(C)o1 (stereo unspecified) | -9.99% | –
11 | Cc1ccc(S(=O)(=O)Cn2nnnc2CN2CCN(Cc3ccc4c(c3)OCO4)CC2)cc1 | -8.22% | –
12 | COc1cc(C)c(S(=O)(=O)N2CCOCC2)c(C)c1C | 1.4% | –
13 | CC(=O)NCCn1c(SCC(=O)Nc2ccc(C)cc2)nc2ccccc2c1=O | 1.03% | –
14 | COC(=O)CSc1nccc(-c2cccs2)n1 | 9.49% | –
15 | COCCNc1cc(NCCOC)c([N+](=O)[O-])cc1[N+](=O)[O-] | 5.02% | –
16 | Cc1ccc(S(=O)(=O)N/N=C\c2cc3c(cc2[N+](=O)[O-])OCO3)cc1 | – | 1.26 µM (active)
17 | Cc1ccc(SCc2cc(=O)[nH]c(N3CCCCC3)n2)cc1 | 3.1% | –
18 | O=C(NCC(O)c1ccc([N+](=O)[O-])cc1)C1CCCCC1 (stereo unspecified) | 5.34% | –
19 | C/C(CCc1ccccc1)=N\NC(=O)c1ccc(CN2CCOCC2)cc1 | – | 25.1 µM (active)
20 | O=[N+]([O-])c1ccccc1OCCCCN1CCCCC1 | 5.91% | –
21 | Cc1cc(C)nc(N2CCC(C(=O)Nc3ccc4c(c3)OCCO4)CC2)n1 | -1.55% | –
22 | Cc1c(/C=N\NC(=O)c2cc3ccccc3o2)c2ccccc2n1C | 3.07% | –

Row | Compound | activity, negative = inhibition | Potency
23 | O=S(=O)(NC1CC1)c1ccc2c3c(cccc13)CC2 | -5.31% | –
24 | Cc1cc(C)cc(N(CC(=O)NCCSCc2ccco2)S(C)(=O)=O)c1 | -2.35% | –
25 | CCCCNC(=O)c1ccc(-n2c(=S)[nH]c3ccccc3c2=O)cc1 | 9.14% | –
26 | Cc1ccccc1/[N+]([O-])=C/c1ccncc1 | – | 3.98 µM (active)
27 | O=[n+]1c2c(n([O-])c3cc(Br)ccc31)CCC2 | – | 31.6 µM (active)
28 | Cn1cnnc1SCC(=O)Nc1ccc(N2CCOCC2)cc1 | -10.1% | –
29 | Cc1ccc(-c2csc(NC(=O)Cn3[nH]c(=O)c4ccccc4c3=O)n2)cc1 | 3.41% | –
30 | O=C(N/N=C/c1ccc2c(c1)OCO2)c1ccc(Cn2cc([N+](=O)[O-])cn2)o1 | -3.18% | –
31 | COc1ccc(C)cc1-n1nnnc1SCc1nc2ccccc2c(=O)[nH]1 | – | 39.8 µM (active)
32 | Nc1c(NCCc2ccccc2)c2ccccc2oc1=O | -7.28% | –
33 | CCOc1cc(NC(=O)CCl)c(OCC)cc1NC(C)=O | – | 25.1 µM (active)
34 | O=C(C1=C[C@H](C2CC2)C[C@H](OCc2ccc(CO)cc2)O1)N1CCN(Cc2ccccc2)CC1 | -3.33% | –
35 | CCn1c(Cc2ccccc2)nnc1SCC(=O)Nc1ccccc1 | 3.56% | –
36 | Cc1ccccc1NS(=O)(=O)CCCCC(Cl)(Cl)Cl | -3.72% | –
37 | CCCC(=O)NC(=S)Nc1ccc(CN2CCOCC2)cc1 | 0.202% | –
38 | C=C(C)COc1ccc(-c2nc(N)ncc2-c2ccccc2OC)c(O)c1 | -14.6% | –
39 | O=C(NCCCN1CCOCC1)c1ccc([N+](=O)[O-])cc1[N+](=O)[O-] | 2.46% | –
40 | COC1(C2=NCCN2)COc2ccccc2O1 (stereo unspecified) | 0.458% | –
41 | Cc1ccc(Nc2c3c(nc4ccccc24)CCC3)cc1 | 0.124% | –
42 | CCc1nnc(NS(=O)(=O)c2ccc(N=Cc3c(C)[nH]n(-c4ccc(C)cc4)c3=O)cc2)s1 | -7.49% | –
43 | Cc1ccc(SCC(=O)Nc2ccc3c(c2)OCCO3)cc1 | -11.8% | –
44 | CC(=O)NCCC(=O)Nc1nc(C)c(Cc2ccc3c(c2)OCO3)s1 | 6.08% | –

Row | Compound | activity, negative = inhibition | Potency
45 | CC(CC(=O)C1C(C)C=CCC1(C)C)NNC(N)=O (stereo unspecified) | 6.59% | –
46 | COC(=O)/C(NC(C)=O)=C(\C)c1ccc(Cl)cc1 | 5.6% | –
47 | CCOC(=O)c1ccc(Nc2cc(C)nc3nc(C)nn23)cc1 | -2.8% | –
48 | Cc1cc(C)nc(NC(=O)C(C)N2C(=O)c3ccccc3C2=O)n1 (stereo unspecified) | 1.42% | –
49 | COC(=O)C1=C(C)N(C(C)c2ccccc2)C(=O)/C1=C\c1ccco1 (stereo unspecified) | -9.78% | –
50 | CCOC(=O)c1ccc(N2C(=O)CC(Sc3nc(O)c(CC)c(=O)[nH]3)C2=O)cc1 (stereo unspecified) | – | 10 µM (active)
51 | COc1ccc(CC(N)C(=O)NC2C(O)[C@H](n3cnc4c(N(C)C)ncnc43)O[C@@H]2CO)cc1 (stereo partly specified) | 2.23% | –
52 | O=C(CCCNS(=O)(=O)c1cccc2nsnc12)NCCN1CCN(c2ccccc2F)CC1 | -3.87% | –
53 | CCOC(=O)c1c(C)nn(-c2ncccc2NC(=O)CCC(=O)O)c1C | 5.83% | –
54 | COC(=O)C1=C(C)Nc2ncnn2C1c1ccco1 (stereo unspecified) | 2.79% | –
55 | Cn1cc(CN2CCCC(CO)C2)c(-c2ccc(Oc3ccccc3)cc2)n1 (stereo unspecified) | -3.15% | –
56 | CC(c1ccco1)N(C(=O)c1ccc(S(=O)(=O)N2CCCCC2)cc1)c1ccccn1 (stereo unspecified) | – | 12.6 µM (active)
57 | CC/C=C/C/C=C/C/C=C/CCCCCCCC(=O)OCC | – | 1.12 µM (active)
58 | Cc1ccc(-c2noc(CC(c3ccccc3)c3ccccc3)n2)cc1 | -4.15% | –
59 | COc1cccc(NC(=O)c2nn(-c3ccc(OC)cc3OC)c(=O)c3ccccc23)c1 | 2.87% | –
60 | COc1ccc(OCC(=O)NNC(=O)c2cccc(C)c2)cc1 | -4.62% | –
61 | CC(C)(C)C(=O)N(Cc1ccccc1)c1ccccn1 | -3.2% | –
62 | Cc1cccc(NC(=S)NC23CN4CN(CN(C4)C2)C3)c1 | 4.51% | –
63 | NS(=O)(=O)c1ccc(CNC(=O)c2ccc(Cl)cc2[N+](=O)[O-])cc1 | -11.9% | –
64 | CCCc1[nH]nc2c1C(c1c(C)nn(-c3ccccc3)c1Cl)C(C#N)=C(N)O2 (stereo unspecified) | -7.97% | –
65 | Cc1ccc(-n2c(C)cc(C(=O)CN3C(=O)C(=O)N(C4CCCC4)C3=O)c2C)cc1 | 1.53% | –
66 | CCN(CC)S(=O)(=O)c1cccc(C(=O)Nc2ccccc2)c1 | -7.46% | –

Row | Compound | activity, negative = inhibition | Potency
67 | CCOc1ccccc1C(=O)NCCCn1ccnc1 | -1.75% | –
68 | CCCCCCCCCCCCN1C(=O)CSC1c1cccnc1 (stereo unspecified) | -14.6% | –
69 | CCOC(=O)CSc1nc2c(sc(=S)n2CCc2ccccc2)c(=O)n1Cc1ccco1 | – | 31.6 µM (active)
70 | COc1ccc(-c2c(C)cc3oc(=O)cc(-c4ccccc4)c3c2C)cc1C=O | – | 0.126 µM (active)
71 | CCOc1ccc(/C=N/Nc2nncc(-c3ccccc3)n2)cc1OC | 0.413% | –
72 | Cc1nn(CC(=O)Nc2ccc(C#N)cc2)c(C)c1[N+](=O)[O-] | -1.5% | –
73 | CCOC(=O)/C(C#N)=C\c1c(C)cc(C)c(COC(C)=O)c1C | 1.88% | –
74 | C[C@H]1Cc2c(COc3ccccc3)nc3c(c2CO1)CN(C(=O)NCc1ccco1)CC3 | -1.72% [at 13.5 µM] | –
75 | CC1CN(C(=S)SCC(=O)c2ccccc2)CC(C)O1 (stereo unspecified) | 0.843% | –
76 | O=C(NCc1cccnc1)c1cn(-c2ccccc2)nc1-c1cccs1 | – | 3.98 µM (active)
77 | CCc1ccc(/C=C2\SC(N3CCOCC3)=NC2=O)cc1 | 1.81% | –
78 | CC(=O)OC(COc1ccc(F)cc1)Cn1cnc2ccccc21 (stereo unspecified) | 5.28% | –
79 | CC(=O)c1nc(N2C(=O)C3CC=C(C)CC3C2=O)sc1C (stereo unspecified) | – | 2.51 µM (active)
80 | CCN(CC)S(=O)(=O)c1ccc(Cl)c(NC(=O)c2ccncc2)c1 | – | 12.6 µM (active)
81 | N/C(=N\OC(=O)Cc1ccccc1[N+](=O)[O-])c1ccc(Br)cc1 | -19.8% | –
82 | COc1ccc(C(=O)Nc2ccc3c(c2)OCO3)cc1OC | 5.14% | –
83 | O=C(NCc1ccco1)c1sc2cccc(F)c2c1Cl | – | 28.2 µM (active)
84 | CC(=O)c1ccc(OCCN2CCOCC2)cc1 | – | 25.1 µM (active)
85 | CC(C)CCC(C)NC(=O)c1ccc2nccnc2c1 (stereo unspecified) | – | 20 µM (active)
86 | Cn1cnnc1Sc1ccc(CN2CCN(C3CCCC3)C(CCO)C2)o1 (stereo unspecified) | -6.89% | –
87 | COc1ccccc1NC(=O)CSc1nnc(C)n1CC1CCCO1 (stereo unspecified) | -9.88% | –
88 | COc1ccc(NC(=S)N2CCCC(CO)C2)c(OC)c1 (stereo unspecified) | 4.06% | –

Row | Compound | activity, negative = inhibition | Potency
89 | OC(CNCc1ccc(Cl)c(Cl)c1)c1ccccc1 (stereo unspecified) | 3.1% | –
90 | CN(Cc1cc2cc(F)ccc2[nH]1)Cc1nc(-c2cnccn2)no1 | -3.79% | –
91 | O=C1c2ccccc2C(=O)N1c1ccccc1S(=O)C(F)(F)F (stereo unspecified) | 12.6% | –
92 | CC(C)(C)OC(=O)NCCCCC1=CC2=CC(=O)C(C)(OC(=O)c3cccs3)C(=O)C2=CO1 (stereo unspecified) | 7.23% | –
93 | N#Cc1c(NC(=O)CCCl)sc2c1CCCCC2 | -5.19% | –
94 | CSc1ncccc1C(=O)N1CCCC(CCC(=O)NCc2ccccc2F)C1 (stereo unspecified) | -1.19% | –
95 | CCN1CC(CN(C)Cc2nc(-c3ccc(Cl)cc3)no2)CC1=O (stereo unspecified) | 4.9% | –
96 | CC(C)(C)C1C/C(=C/c2ccco2)C(=O)/C(=C/c2ccco2)C1 (stereo unspecified) | – | 7.94 µM (active)
97 | COCCOC(=O)C1=C(C)Nc2nc(C)nn2C1c1ccccc1 (stereo unspecified) | 12.5% | –
98 | O=C(CNS(=O)(=O)c1ccc(Br)s1)N1CCN(C(=O)c2ccco2)CC1 | – | 39.8 µM (active)
99 | COc1cc(OC)cc(-c2nc(=S)n3ccsc3n2)c1 | 10.4% | –
100 | Cc1ccnc(NS(=O)(=O)c2ccc(NC(=O)c3ccc(S(=O)(=O)N4CCOCC4)cc3)cc2)n1 | -5.25% | –
101 | COc1ccc(C(=O)CSc2nc(C)cc(C)n2)cc1[N+](=O)[O-] | – | 2.24 µM (active)
102 | C=CCn1c(COc2ccccc2F)nnc1SCC(=O)N1CC(=O)Nc2ccccc21 | -4.67% | –
103 | Cc1ccc(Cl)cc1NC(=O)c1ccccn1 | 3.34% | –
104 | CN1CCN(/N=C/c2ccc(C#N)cc2)CC1 | -6.72% | –
105 | C=C1c2cccc(OC)c2O[C@H](C(=O)OCC)[C@@H]1CCCCCC | -7.12% | –
106 | O=C(Nc1ccccc1N1CCOCC1)c1csc2c1CCCC2 | -11.9% | –
